aSyn UTR act: Activators working through SNCA 5'UTR binding (MLPCN); AID 1814; activity score, % (tested at 7.5 µM), hits read low; 300,000 tested, 7.1% active; alpha-synuclein 5'UTR reporter, activators screen; in the data active = activity score below about -60%
Large screens that a line does not name were inactive. These entries were drawn from the full list.

CCCc1ccc(-c2cc(C(=O)NC3=NCCS3)c3ccccc3n2)cc1	aSyn UTR act -190.7
COC(=O)c1ccc(N=NNc2ccccc2)cc1	aSyn UTR act -226
COc1ccc(-c2nn(-c3ccccc3)cc2/C=N/NC(N)=S)cc1OC	none
Cn1c(/C(C#N)=C(\O)c2ccc(Br)s2)nc2ccccc21	aSyn UTR act -72
Cc1nc2ccc(NC(=O)c3sccc3C)cc2s1	aSyn UTR act -163.7
c1ccc2sc(N3CCOCC3)nc2c1	aSyn UTR act -64.9
COc1ccc(N/C(C)=C/C(=S)Nc2ccccc2)cc1	aSyn UTR act -75
CCN(CC)C(=O)c1ccc2nc3ccccc3nc2c1	none
Cc1ccc(-c2cc(C(=O)Nc3cccnc3)[nH]n2)c(O)c1C	aSyn UTR act -202
COc1cccc2cc(C(=O)NCCc3ccccc3)oc12	aSyn UTR act -83.5
O=C(Nc1ccc(Cl)cc1)c1ccco1	aSyn UTR act -131
CCN1CCN(c2ccc(NC(=O)c3ccc4c(c3)[nH]c(=O)n4Cc3ccc(F)cc3)cc2)CC1	aSyn UTR act -68
CCc1ccc(C(=O)Nc2cc(C)ccc2F)s1	aSyn UTR act -143
O=C(Nc1nc(-c2cccs2)cs1)c1ccco1	aSyn UTR act -85
COc1ccc(NC(=S)NC(=O)c2ccc(Br)o2)cc1	aSyn UTR act -106.9
Cc1cccc(N=c2c([N+](=O)[O-])nn(-c3ccc(Cl)cc3)n2O)c1	aSyn UTR act -67.6
Cc1c(Cl)cccc1NC(=O)c1cc(-c2ccco2)on1	aSyn UTR act -108
O=C(NCc1cccnc1)c1cc(-c2cccs2)on1	aSyn UTR act -92
Cc1ccc2nc(-c3ccc(NC(=O)CSCC(=O)O)cc3)sc2c1	aSyn UTR act -197
CCc1nnc(NC(=O)Nc2ccc(Cl)cc2)s1	aSyn UTR act -66.2
O=C(Nc1nnc(-c2ccc(Cl)s2)o1)C1CCCCC1	aSyn UTR act -63
O=C(NCc1ccccc1)c1cc(-c2cccc(O)c2)on1	aSyn UTR act -66
CCc1ccc2oc(C(=O)Nc3nonc3CC)c(C)c2c1	aSyn UTR act -135
O=C(CC(SCCO)c1ccc2c(c1)OCO2)c1ccco1 (stereo not drawn)	aSyn UTR act -98.3
CC(C)Cc1nnc(NC(=O)Nc2ccccc2)s1	aSyn UTR act -115.3
Brc1ccccc1-n1nnc(-c2cccnc2)n1	aSyn UTR act -76
Cc1c(OCC(F)(F)F)ccnc1CS(=O)c1nc2ccccc2[nH]1 (stereo not drawn)	aSyn UTR act -99.5
O=C(Oc1ccccc1/C=C\C(=O)c1cc2ccccc2o1)c1cccc(F)c1	aSyn UTR act -233.9
CN(C)c1ccc(C2NC(=O)c3ccccc3N2)cc1 (stereo not drawn)	aSyn UTR act -130.6
CN1CCN(/N=C/c2ccc(-c3ccccc3)cc2)CC1	aSyn UTR act -133
CN1CCc2c(sc3c2C(=O)NC(c2cccc(OC(=O)c4cccs4)c2)N3)C1 (stereo not drawn)	aSyn UTR act -108
S=C(NCc1ccccn1)Nc1cccc(Cl)c1	aSyn UTR act -72.6
CCOc1ccc(NC(=O)c2cc(OC)nc3ccccc23)cc1	none
CC(=O)Nc1ccc(S(=O)(=O)Nc2nc3ccccc3nc2Nc2ccc3ccccc3c2)cc1	aSyn UTR act -132.6
Nn1c(SCc2ccccc2)nc2ccccc21	aSyn UTR act -127
N/C(=N\OC(=O)c1ccc2ccccc2c1)c1ccc(Br)cc1	aSyn UTR act -103
CCOc1ccc2oc(C(=O)NC(C)(C)CC)c(C)c2c1	aSyn UTR act -117.5
O=C(NCCCN1CCCCC1)c1ccc2c(=O)n(CCc3ccccc3)c(=O)[nH]c2c1	aSyn UTR act -82
COc1ccc(CNC(=O)c2cc(C3CC3)on2)cc1	aSyn UTR act -106
CCc1ccc(-c2ccc(C(=O)O)cc2)nc1	aSyn UTR act -126
Cc1nn(-c2ccccc2)c(C)c1/C=N/NC(=O)c1cc(-c2ccccc2)n[nH]1	none
Cc1cc(N2CCN(C)CC2)nc2ccc(NC(=O)c3ccccc3F)cc12	aSyn UTR act -123
Cc1ccc2c(COC(=O)C34CC5CC(CC(C5)C3)C4)cc(=O)oc2c1	aSyn UTR act -152
O=C(Nc1ccccc1OC(=O)c1ccc(Cl)cc1)c1ccc(Cl)cc1	aSyn UTR act -343
O=C(Nc1ccc(Cl)cc1)c1ccc(Br)cc1F	aSyn UTR act -123.5
Cc1nnc(N/N=C/c2cccc(OCc3ccc(Cl)c(Cl)c3)c2)n1N	aSyn UTR act -82.6
COc1cc(SC)ccc1C(=O)NCCOc1ccc(F)cc1	aSyn UTR act -150
O=[N+]([O-])c1cc([N+](=O)[O-])c(Oc2cccc(Cl)c2Cl)cc1NN1CCCCC1	none
Clc1ccc(-c2nnn(Cc3nc4ccccc4s3)n2)cc1	aSyn UTR act -138.5
O=C(N/N=C/c1ccc2c(c1)OCO2)c1ccc2c(c1)OCO2	aSyn UTR act -91.3
[O-][n+]1onc2c1CCc1nnccc1-2	aSyn UTR act -86
S=c1[nH]c(-c2ccccc2)cn1-c1ccccc1	aSyn UTR act -75.1
Cc1occc1-c1nnc(-c2cc([N+](=O)[O-])cc([N+](=O)[O-])c2)o1	aSyn UTR act -133
O=Cc1ccc2noc(-c3ccc(Cl)cc3)c2c1	aSyn UTR act -67.3
CC(=O)n1cc(/C=N/NC(=O)c2ccc(Cl)cc2)c2ccccc21	aSyn UTR act -69
O=C(COc1ccc(Cl)cc1Cl)NCc1ccco1	aSyn UTR act -64
C/C(=N/NC(=O)c1ccoc1C)c1ccc(NC(=O)c2ccncc2)cc1	aSyn UTR act -206.5
COc1cccc(N/C(C)=C/C(=O)c2ccc(Br)cc2)c1	aSyn UTR act -172
Cc1ccc(NC(=O)CSCc2ccc(F)cc2)cc1	aSyn UTR act -81
CCCc1cnc(N2CCN(C(=S)NC)CC2)nc1	aSyn UTR act -110.9
COC(=O)C(Cc1ccc(OC(=O)c2ccc(Cl)cc2)cc1)N1Cc2ccccc2C1=O (stereo not drawn)	aSyn UTR act -124.1
COc1ccc(-c2csc(N3CCC(c4ccccc4)C3)n2)cc1 (stereo not drawn)	aSyn UTR act -114.1
Cc1cccc(OCC(=O)Nc2ccc3c(c2)nc2n3CCOC2)c1	aSyn UTR act -69
Nn1c(SCC(=O)NC(=O)Nc2ccc3c(c2)OCCO3)nnc1C1CC1	aSyn UTR act -96
O=S(=O)(c1ccc(N2CCCC2)cc1)C(F)(F)F	aSyn UTR act -149
O=C(Nc1ccc(N2CCCCC2)cc1)c1cccnc1	aSyn UTR act -149
O=c1oc2cc(Cl)ccc2n1CSc1nc2ccccc2s1	aSyn UTR act -165
O=C(Nc1ccccc1N1CCCCC1)c1ccc(-c2ccc(Cl)cc2)o1	none
CN(C(=O)c1cccnc1)c1nc(-c2ccccc2)cs1	aSyn UTR act -128.3
Cc1c(NC(=O)/C(C#N)=C/c2ccc(-c3ccccc3Cl)o2)c(=O)n(-c2ccccc2)n1C	none
O=C(N/N=C\c1cc(Cl)ccc1O)c1ccc(S(=O)(=O)N2CCCCC2)cc1	none
Nc1c(C(=O)O)cnc2c(-c3ccc(Cl)cc3)cnn12	aSyn UTR act -72
COC(=O)c1ccc(NC(=O)c2ccc(C)cc2)o1	aSyn UTR act -75
Cc1ccc(NC(=O)c2cccnc2)c([N+](=O)[O-])c1	aSyn UTR act -63.1
O=S(=O)(Nc1ccc(-c2cn3ccsc3n2)cc1)c1ccc2c(c1)OCCO2	aSyn UTR act -67
O=C(NNC(=S)NC1CCCCC1)c1ccc2c(c1)OCO2	aSyn UTR act -78
O=C(Nc1ccc2nc(-c3ccco3)[nH]c2c1)c1ccco1	aSyn UTR act -118
COc1ccc(C2=CC(c3sccc3C)n3nnnc3N2)cc1 (stereo not drawn)	aSyn UTR act -130
Cc1cc(/C=C(\C#N)C(=O)NC2CCCCCC2)c(C)n1C	aSyn UTR act -74
O=C(O)c1ccc(-c2nnc(-c3ccccc3)o2)cc1	aSyn UTR act -78.1
N#Cc1nc(-c2cccs2)oc1NCCc1ccccc1	aSyn UTR act -111

Bioassay records (PubChem)
